PubChem BioAssay (NCI)
The panel holds about 83,000 compounds, 20% with a hit somewhere; the sample as a whole holds those more often.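 Interpretation: 100, growth as untreated; towards 0, rising growth inhibition; 0, no net growth; 0 to -100, cell death. Compounds scoring below 10 were considered active.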 The source made the active and inactive calls.

Columns and labels:
Assay in all cases: NCI-60 one-dose screen, 48 h (100 = growth as untreated, 0 = no growth, -100 = all killed)
SK-MEL-2 melanoma = details: 10 µM
EKVX NSCLC = details: 10 µM
SN12C renal = details: 10 µM
UO-31 renal = details: 10 µM
TK-10 renal = details: 10 µM unless noted
ACHN renal = details: 10 µM
CAKI-1 renal = details: 10 µM
A498 renal = details: 10 µM
CCRF-CEM leukemia = details: 10 µM
MOLT-4 leukemia = details: 10 µM

Measured: growth

O/N=C/c1ccc(O)cc1O
inactive: SK-MEL-2 melanoma 92.9% | EKVX NSCLC 102% | SN12C renal 98% | UO-31 renal 99% | TK-10 renal 102% | ACHN renal 95.9% | CAKI-1 renal 101% | A498 renal 85.9% | CCRF-CEM leukemia 86.5% | MOLT-4 leukemia 102%

Oc1ccc2c(c1)OCC1(O)Cc3cc(O)c(O)cc3C21 (stereo not given)
inactive: SK-MEL-2 melanoma 65.7% | EKVX NSCLC 107% | SN12C renal 100% | UO-31 renal 58.9% | TK-10 renal 106% | ACHN renal 104% | CAKI-1 renal 85.5% | A498 renal 99.1% | CCRF-CEM leukemia 71.5% | MOLT-4 leukemia 316%

c1cc[n+](C2c3ccccc3C([n+]3ccccc3)c3ccccc32)cc1 (stereo not given)
active: CCRF-CEM leukemia -42.3%
inactive: SK-MEL-2 melanoma 92.8% | EKVX NSCLC 48.3% | SN12C renal 26.7% | UO-31 renal 61.8% | TK-10 renal 52% | ACHN renal 91.8% | CAKI-1 renal 87.3% | A498 renal 94.9% | MOLT-4 leukemia 86.5%

Nc1nc(N)c2cc(S(=O)(=O)c3cccc(C(F)(F)F)c3)ccc2n1
inactive: SK-MEL-2 melanoma 89.8% | EKVX NSCLC 44% | SN12C renal 33.7% | UO-31 renal 56% | TK-10 renal 72.6% | ACHN renal 38.4% | CAKI-1 renal 65.1% | A498 renal 78.4% | CCRF-CEM leukemia 45.8% | MOLT-4 leukemia 37.3%

CCCCOC(OCCCC)c1ccccc1
inactive: SK-MEL-2 melanoma 108% | EKVX NSCLC 110% | SN12C renal 101% | UO-31 renal 98.4% | TK-10 renal 107% | ACHN renal 109% | CAKI-1 renal 96.3% | A498 renal 84.7% | CCRF-CEM leukemia 105% | MOLT-4 leukemia 106%

CCOC(=O)C(=O)C=P(c1ccccc1)(c1ccccc1)c1ccccc1
inactive: SK-MEL-2 melanoma 99.6% | EKVX NSCLC 105% | SN12C renal 103% | UO-31 renal 90.2% | TK-10 renal 99% | ACHN renal 108% | CAKI-1 renal 101% | A498 renal 105% | CCRF-CEM leukemia 99.9% | MOLT-4 leukemia 101%

C/C(=C\c1ccc([N+](=O)[O-])cc1)C(=O)O
inactive: SK-MEL-2 melanoma 110% | EKVX NSCLC 94.7% | SN12C renal 99% | UO-31 renal 95.3% | TK-10 renal 105% | ACHN renal 98% | CAKI-1 renal 95.6% | A498 renal 81.7% | CCRF-CEM leukemia 87.6% | MOLT-4 leukemia 102%

Cc1cc(=O)[nH]c(NN=C2CCCC2)n1
inactive: SK-MEL-2 melanoma 107% | EKVX NSCLC 107% | SN12C renal 104% | UO-31 renal 91.2% | TK-10 renal 122% | ACHN renal 108% | CAKI-1 renal 100% | A498 renal 129% | CCRF-CEM leukemia 102% | MOLT-4 leukemia 101%

COCCOCCCl
inactive: SK-MEL-2 melanoma 109% | EKVX NSCLC 112% | SN12C renal 104% | UO-31 renal 97.2% | TK-10 renal 102% | ACHN renal 113% | CAKI-1 renal 98.8% | A498 renal 91.2% | CCRF-CEM leukemia 106% | MOLT-4 leukemia 117%

CSC[C@H](NC(=O)COc1cccc2cnccc12)C(=O)NC(Cc1ccccc1)C(O)C(=O)N1CSC[C@H]1C(=O)NC(C)(C)C (stereo not given in full)
inactive: SK-MEL-2 melanoma 113% | EKVX NSCLC 103% | SN12C renal 102% | UO-31 renal 94.4% | TK-10 renal 139% | ACHN renal 109% | CAKI-1 renal 95.5% | A498 renal 95.6% | CCRF-CEM leukemia 111% | MOLT-4 leukemia 101%

CCOC(=O)c1ccc(Nc2sc(C(=O)c3cccc([N+](=O)[O-])c3)c(N)c2C#N)cc1
inactive: SK-MEL-2 melanoma 33% | EKVX NSCLC 62.1% | SN12C renal 52.9% | UO-31 renal 31.1% | TK-10 renal 74.1% | ACHN renal 41.3% | A498 renal 38.4% | MOLT-4 leukemia 23.6%
active: CAKI-1 renal -17.8% | CCRF-CEM leukemia 5.1%

CC(=O)c1c[nH]c2ccccc12
inactive: SK-MEL-2 melanoma 161% | EKVX NSCLC 99.2% | SN12C renal 99.2% | UO-31 renal 74.7% | TK-10 renal 108% | ACHN renal 107% | CAKI-1 renal 80.1% | A498 renal 103% | CCRF-CEM leukemia 102% | MOLT-4 leukemia 104%

CC(=O)OC1CC2C(C)(C)OC3CC(=O)OCC32C2CCC3(C)C(=CCC3c3ccoc3)C12C (stereo not given)
inactive: SK-MEL-2 melanoma 99.5% | EKVX NSCLC 102% | SN12C renal 105% | UO-31 renal 86.9% | TK-10 renal 107% | ACHN renal 101% | CAKI-1 renal 98.7% | A498 renal 110% | CCRF-CEM leukemia 101% | MOLT-4 leukemia 90.8%

CCOC(=O)CNN
inactive: SK-MEL-2 melanoma 113% | EKVX NSCLC 113% | SN12C renal 101% | UO-31 renal 91.4% | TK-10 renal 102% | ACHN renal 119% | CAKI-1 renal 106% | A498 renal 79.6% | CCRF-CEM leukemia 97.8% | MOLT-4 leukemia 112%

Cc1ccc(O)c(C(=O)c2ccccc2)c1
inactive: SK-MEL-2 melanoma 107% | EKVX NSCLC 103% | SN12C renal 100% | UO-31 renal 97.2% | TK-10 renal 111% | ACHN renal 104% | CAKI-1 renal 104% | A498 renal 78.7% | CCRF-CEM leukemia 55.8% | MOLT-4 leukemia 112%

CC(C)CCOC(=O)c1ccccc1
inactive: SK-MEL-2 melanoma 106% | EKVX NSCLC 110% | SN12C renal 102% | UO-31 renal 92% | TK-10 renal 101% | ACHN renal 111% | CAKI-1 renal 97.1% | A498 renal 97.7% | CCRF-CEM leukemia 109% | MOLT-4 leukemia 98.7%

O=S(=O)(O)C(Nc1ccccc1)c1ccccc1 (stereo not given)
inactive: SK-MEL-2 melanoma 82.2% | EKVX NSCLC 104% | SN12C renal 97.8% | UO-31 renal 92.7% | TK-10 renal 100% | ACHN renal 97.6% | CAKI-1 renal 93.8% | A498 renal 81.3% | CCRF-CEM leukemia 115% | MOLT-4 leukemia 106%

C[C@]12CC[C@@H]3c4ccc(OCC(=O)O)cc4CC[C@H]3[C@@H]1CCC2=O
inactive: SK-MEL-2 melanoma 105% | EKVX NSCLC 117% | SN12C renal 102% | UO-31 renal 86.1% | TK-10 renal 103% | ACHN renal 96.9% | CAKI-1 renal 113% | A498 renal 78.1% | CCRF-CEM leukemia 116% | MOLT-4 leukemia 86.2%

O=C(N/N=C\c1cc(Br)cc(Br)c1O)N/N=C/c1cc(Br)cc(Br)c1O
inactive: EKVX NSCLC 69.3% | SN12C renal 59% | UO-31 renal 31% | TK-10 renal 65.5% | ACHN renal 52.2% | CAKI-1 renal 41.4% | A498 renal 70.4% | MOLT-4 leukemia 36.4%
active: SK-MEL-2 melanoma -23.8% | CCRF-CEM leukemia 3.69%

CCCC(=O)Nc1ccc2c(c1)CN1C(=O)c3ccccc3C1=N2
inactive: SK-MEL-2 melanoma 100% | EKVX NSCLC 108% | SN12C renal 100% | UO-31 renal 86.1% | TK-10 renal 96.4% | ACHN renal 111% | CAKI-1 renal 97.2% | A498 renal 88.5% | CCRF-CEM leukemia 99.6% | MOLT-4 leukemia 98.4%

Cc1cc(C(O)(c2ccc(Nc3ccccc3)cc2)c2ccc(Nc3ccc(S(=O)(=O)O)cc3)cc2)ccc1N (stereo not given)
inactive: SN12C renal 22.5% | CAKI-1 renal 31.7%
active: SK-MEL-2 melanoma -33.1% | EKVX NSCLC 9.86% | UO-31 renal 3.47% | TK-10 renal 7.3% | ACHN renal -13.2% | A498 renal 2.33% | CCRF-CEM leukemia 2.35% | MOLT-4 leukemia 8.2%

COc1nc(N)nc2c1ncn2C1OC(CO)CC1O (stereo not given)
inactive: SK-MEL-2 melanoma 106% | EKVX NSCLC 102% | SN12C renal 103% | UO-31 renal 82.4% | TK-10 renal 105% | ACHN renal 97.4% | CAKI-1 renal 104% | A498 renal 114% | CCRF-CEM leukemia 58.8% | MOLT-4 leukemia 97.7%

S=C1CCCCCN1
inactive: SK-MEL-2 melanoma 105% | EKVX NSCLC 98.1% | SN12C renal 100% | UO-31 renal 82.5% | TK-10 renal 109% | ACHN renal 99.1% | CAKI-1 renal 93.9% | A498 renal 101% | CCRF-CEM leukemia 107% | MOLT-4 leukemia 111%

COS(=O)(=O)c1ccc(Br)cc1
inactive: SK-MEL-2 melanoma 95% | EKVX NSCLC 106% | SN12C renal 93.9% | UO-31 renal 86.2% | TK-10 renal 97.5% | ACHN renal 103% | CAKI-1 renal 115% | A498 renal 113% | CCRF-CEM leukemia 127% | MOLT-4 leukemia 129%

CCCCC1C(=O)N(c2ccccc2)N(c2ccccc2)C1=O
inactive: SK-MEL-2 melanoma 98.7% | EKVX NSCLC 105% | SN12C renal 96.2% | UO-31 renal 90.4% | TK-10 renal 103% | ACHN renal 102% | CAKI-1 renal 103% | A498 renal 125% | CCRF-CEM leukemia 95.8% | MOLT-4 leukemia 107%

CC(=O)Oc1ccc(Br)cc1C(=O)O
inactive: SK-MEL-2 melanoma 99.8% | EKVX NSCLC 104% | SN12C renal 102% | UO-31 renal 81.8% | TK-10 renal 102% | ACHN renal 99.3% | CAKI-1 renal 95.8% | A498 renal 131% | CCRF-CEM leukemia 88.7% | MOLT-4 leukemia 101%

Nc1ccc(N)c([N+](=O)[O-])c1
inactive: SK-MEL-2 melanoma 115% | EKVX NSCLC 110% | SN12C renal 97.8% | UO-31 renal 88.2% | TK-10 renal 130% | ACHN renal 102% | CAKI-1 renal 106% | A498 renal 100% | CCRF-CEM leukemia 107% | MOLT-4 leukemia 104%

Cc1nc2ccccc2c2nnc(SCC(=O)N(Cc3ccccc3)c3ccccc3)n12
active: A498 renal -16.6%
inactive: SK-MEL-2 melanoma 51.2% | EKVX NSCLC 76.6% | SN12C renal 100% | UO-31 renal 89% | TK-10 renal 189% | ACHN renal 92.8% | CAKI-1 renal 71.3% | CCRF-CEM leukemia 85.4% | MOLT-4 leukemia 93.1%

C1CNC(C2=NCCN2)=N1
inactive: SK-MEL-2 melanoma 116% | EKVX NSCLC 103% | SN12C renal 102% | UO-31 renal 90.2% | TK-10 renal 103% | ACHN renal 109% | CAKI-1 renal 99.2% | A498 renal 108% | CCRF-CEM leukemia 109% | MOLT-4 leukemia 96.4%
